# Source: PubChem BioAssay (National Center for Advancing Translational Sciences (NCATS))
# A selection: hits, their analogues and other compounds. The true share with any hit is near 7.5%.
# SMN2 splice up: enhancers of SMN2 splice variant expression | HEK293 SMN2-luciferase splicing reporter, luminescence, 30-36 h | Potency, µM (top dose mostly 46.1 µM), for inactives: at the top dose activity change, positive = activation, usual class: activators | 210,000 compounds, 2.8% hits | AID 1458; further: % of control where 0% means no effect; nearly all actives have a fitted effect of over 55% in size
#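 qHTS luciferase splicing reporter: luminescence rises when SMN2 exon 7 is included in transfected HEK293 cells. Compound exposure lasted 30-36 h at 37C, with 4.5 mM final sodium butyrate as control, followed by a ONE-Glo read.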
# FLuc modulator: firefly luciferase modulation, counter-screen for miR-21 project | P08659 | purified FLuc, Km substrates, luminescence inhibition | Potency, µM (highest dose often 57.5 µM), inactives show top-dose activity change, negative = inhibition, most hits filed as inhibitors | 360,000 compounds, 6.9% hits;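 further: plate controls were vehicle for no effect and reference inhibitor for full effect; nearly all actives have a fitted effect of over 55% in size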
# Target sequence (P08659 whole entry, looked up): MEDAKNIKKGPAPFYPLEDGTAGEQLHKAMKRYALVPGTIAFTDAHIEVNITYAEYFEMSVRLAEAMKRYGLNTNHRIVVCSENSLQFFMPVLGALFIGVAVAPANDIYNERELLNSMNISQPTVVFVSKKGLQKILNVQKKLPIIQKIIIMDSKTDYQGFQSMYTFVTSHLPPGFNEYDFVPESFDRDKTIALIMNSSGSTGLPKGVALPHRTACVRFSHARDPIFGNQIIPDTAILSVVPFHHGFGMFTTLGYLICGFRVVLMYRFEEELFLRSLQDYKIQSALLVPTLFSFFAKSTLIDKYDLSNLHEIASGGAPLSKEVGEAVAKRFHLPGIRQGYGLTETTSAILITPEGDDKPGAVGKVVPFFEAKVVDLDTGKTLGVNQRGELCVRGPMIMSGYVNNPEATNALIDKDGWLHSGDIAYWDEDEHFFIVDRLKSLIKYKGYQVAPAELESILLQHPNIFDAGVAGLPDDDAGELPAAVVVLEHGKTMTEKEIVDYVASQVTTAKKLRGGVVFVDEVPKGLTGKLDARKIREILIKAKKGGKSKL
#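 Biochemical qHTS of compounds, final roughly 60 µM downward over six points, against 10 nM purified firefly luciferase using Km concentrations of substrates (10 uM D-luciferin, 10 uM ATP) in Tris acetate pH 7.5 buffer; luminescence output.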
# ELG1 genotox: genotoxicity induction in ELG1-luciferase HEK293T cells; HEK293T ELG1-luciferase reporter, luminescence, 16 h; Potency, µM (titrated, usually from 46 µM), for inactives: at the top dose activity change, positive = activation, most hits filed as activators; 330,000 compounds, 1.3% hits; further: % of control where 0% means no effect; nearly all actives have a fitted effect of over 60% in size
#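 Screening used a luciferase reporter fused to human ELG1 in HEK293T cells. Luminescence was read on a CCD plate imager after 16 hr exposure and 30 min ONE-Glo incubation.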
# Rab9 prom act: Rab9 promoter activation | Huh7 Rab9 promoter-luciferase reporter, luminescence, 24 h | Potency, µM (highest dose often 9.22 µM), for inactives: at the highest dose activation, negative = inhibition, actives largely listed as activators | 320,000 compounds, 2.8% hits | AID 485297; further: % of control where 0% means no effect; nearly all actives have a fitted effect of over 60% in size
#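 Huh7 cells stably carrying a Rab9 promoter-luciferase reporter, 1500 cells per well in OP-MEM I with 10% FBS, treated with compound 24 hours at 37C. Luciferase activity read by luminescence after 10 minutes with Amplite reagent.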
# Luc counter: counter-screen: inhibitors of Kinase-Glo firefly luciferase. Kinase-Glo luciferase, ATP luminescence, 8 min. AID 1379. 200,000 compounds, 0.28% hits. Potency, µM (highest dose often 38.3 µM), inactives show at the highest dose activity change, negative = inhibition, usual class: inhibitors; further: on the % scale 0 is the no-effect control and ±100 the full control effect; nearly all actives have a fitted effect of over 60% in size
#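 Light output from Kinase-Glo luciferase with luciferin and 10 uM ATP in 50 mM imidazole pH 7.2, KCl, MgCl2, Tween 20, BSA; compound pin-delivered, 8-min ambient incubation, then luminescence read.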
# NPC1 prom act: activates the NPC1 promoter; Huh7 NPC1 promoter luciferase reporter, 24 h; Potency, µM (top dose mostly 9.22 µM), without a hit: at the highest dose activation, most hits filed as activators; 320,000 compounds, 2.4% hits; AID 485313; further: % of control where 0% means no effect; nearly all actives have a fitted effect of over 60% in size
#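 Luminescence read-out of NPC1 promoter-driven luciferase in stably transfected Huh7 cells; compounds delivered in DMSO and left 24 h at 37C, 5% CO2, qHTS titration format.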
# Starred values were filed as active, the others as inactive; ? = inconclusive; . = no result given; [ ] = another dose, or the depositor's remark. The call rests on the fitted dose curve; in most records, active means well fitted curve in the direction sought with a large enough effect; inconclusive means small, poorly fitted or top-dose-only effect, or another doubt; inactive means no such curve, though single readings can be large; an effect the other way counts as inactive or inconclusive. Potency means the concentration at half of the fitted maximal effect.
SMILES,SMN2 splice up,FLuc modulator,ELG1 genotox,Rab9 prom act,Luc counter,NPC1 prom act
Cc1cc(NC(=O)Cc2ccccc2)no1,-22%,2%,2%,-5%,0%,-3%
O=C(CC(=O)Nc1ccccc1F)Nc1ccccc1F,.,-9%,2%,-4%,.,0%
O=C(Nc1ccc2c(c1)OCO2)c1cc2nc(C3CC3)cc(C(F)(F)F)n2n1,-17%,-16%,6%,17%,-2%,15%
O=c1c2c3c(sc2nc(NCCO)n1CCc1ccccc1)CCCCC3,-3%,?,0%,-6%,-2%,-17%
COc1ccc(CCNC(=O)c2ccc3ccccc3n2)cc1,.,?,18µM*,22%,.,6%
O=C(Nc1ccccc1F)c1ccc2ncsc2c1,.,?,18%,4µM*,.,2.2µM*
O=C(CN1C(=O)C2CCCCN2c2ccc(C(=O)N3CCCC3)cc21)NCc1ccc(F)cc1 (stereo not drawn),.,5%,.,.,.,.
COc1cccc(CNC(=O)CSc2nc(=O)[nH]c3c2CCCC3)c1,.,-3%,.,.,.,.
CN(C)c1ccc(N/C=C/C(=O)c2ccccc2)cc1,3.2µM*,0.27µM*,0.73µM*,3.2µM*,4µM*,2.8µM*
CC1=NN(c2ccccc2)C(=O)C1N=Nc1ccc(N)cc1 (stereo not drawn),-43%,?,-3%,-12%,-13%,-8%
Clc1ccc(-c2nnc(-c3ccco3)o2)cc1,?,12µM*,?,2.8µM*,-12%,3.5µM*
CCn1c(SCC(=O)c2ccc(Cl)cc2)nnc1C(C)C,2%,19µM*,?,?,2%,?
Cc1ccc(N2C(=O)c3ccccc3C2Nc2ccccc2F)nc1 (stereo not drawn),-5%,0%,2%,20%,-5%,-5%
CC(C)(C)c1nnc(NC(=O)c2ccc(Cl)nc2)s1,.,?,16%,4.5µM*,9%,23%
C(=C\c1ccccc1)/C=N/Nc1nc2ccccc2s1,14µM*,2.4µM*,?,1.3µM*,2%,1.6µM*
CCOC(=O)CNC(=O)CSc1nnc(NC(=O)c2ccccc2Cl)s1,?,11µM*,?,?,-8%,24%
O=C(Cc1ccc(Cl)cc1)Nc1nc2ccccc2[nH]1,22%,-2%,16%,3%,-6%,2%
CCOC(=O)c1c(C)[nH]c(C(=O)COC(=O)CCSc2ccccc2)c1C,23%,17µM*,?,2%,-1%,9%
COCCn1c(C)cc(O)c(C(c2ccc(Cl)cc2)N2CCN(c3ccccc3)CC2)c1=O (stereo not drawn),.,-3%,.,.,.,.
Cn1ccs/c1=N\C(=O)Nc1cccc(C(F)(F)F)c1,.,24µM*,4%,28%,.,?
Oc1ccc(-c2nc(-c3ccc(O)c(O)c3)cs2)cc1,20µM*,15µM*,?,5%,-8%,-4%
O=C(c1ccccc1)c1ccc2cc(O)ccc2c1,.,15µM*,?,?,.,?
CCn1nccc1C(=O)Nc1ccc(Cl)cn1,20%,?,?,27%,?,26%
Cc1[nH]n(-c2ccccc2)c(=O)c1N=Nc1ccc(C(N)=O)cc1,.,?,0%,0%,.,0%
Cn1c(N)c(C(=O)COC(=O)Cc2ccc(Cl)c(Cl)c2)c(=O)n(C)c1=O,.,.,0%,.,.,.
SMILES,SMN2 splice up,FLuc modulator,ELG1 genotox,Rab9 prom act,Luc counter,NPC1 prom act
CCCOC(=O)c1cc(-c2ccc(C=O)o2)ccc1Cl,?,?,11%,28%,-1%,22%
COc1cccc(NC(=O)c2ccc(NC(C)=O)cc2)c1,-4%,?,?,?,-2%,18%
Cc1ccc(NC(=O)N2CCCCCC2)cc1C,.,17µM*,?,3.2µM*,.,4.5µM*
CS(=O)(=O)N1CCc2cc(C(=O)N3CCCCC3)ccc21,-10%,-4%,-4%,0%,-1%,0%
CS/C(Nc1cc(Cl)ccc1Cl)=C(/C#N)C(=O)c1ccco1,.,2.1µM*,21µM*,?,.,?
C=CC1CO1 (stereo not drawn),2%,.,.,.,.,.
Cc1cc(SCC(=O)NCc2ccccc2Cl)nc(=O)[nH]1,.,6%,.,.,.,.
O=C(N/N=C/c1cccc2ccccc12)c1ccc(CN2CCOCC2)cc1,.,17µM*,-8%,1%,.,-4%
O=C(Nc1ccc(Cl)cc1)c1ccc(Br)cc1F,14µM*,3µM*,3.3µM*,1µM*,-5%,1.4µM*
O=C(O)CSc1ncnc2c1sc1nc(-c3ccccc3)c3c(c12)CCC3,.,11µM*,4%,-1%,.,1%
COc1cccc(N/C=C/C(=O)c2ccc(C)cc2)c1,.,0.24µM*,1.5µM*,0.5µM*,.,0.45µM*
Cc1ccc(-c2n[nH]c(=O)c3ccccc23)cc1S(=O)(=O)N(C)C,.,-1%,3%,0%,.,-1%
CCN(CC)C(=O)Cn1cc(C(=O)C(=O)NCCCN2CCOCC2)c2ccccc21,.,1%,3%,9%,.,2%
C=Cc1ccc(Cn2c(C)c(CNCc3cccc(Br)c3)c(C(=O)O)c2C)cc1,11%,3%,.,.,.,.
Cc1cc(C)c(NN=c2c(=O)c3ccccc3c2=O)c(C)c1,13µM*,0.95µM*,?,1.8µM*,-4%,2.8µM*
CNc1nc2c(c(=O)n(C)c(=O)n2C)n1CC(O)COc1ccc(OC)cc1 (stereo not drawn),-6%,1%,.,.,.,.
COc1cc(C)c(C(=O)Oc2cc(C)c(C(=O)O)c(O)c2)c(O)c1,.,19µM*,5%,7%,.,-2%
COc1ccc(N2CCN(C(=O)c3nn(C)c4c3CSc3ccccc3-4)CC2)cc1,.,0%,.,.,.,.
CCN1CCN(Cc2ccc(NC(=O)c3ccc(C)c(NC(=O)c4ccc5n[nH]nc5c4)c3)cc2C(F)(F)F)CC1,.,19µM*,-1%,1%,.,-2%
O=c1[nH]c2ccccc2nc1/C=C/c1ccc(Cl)cc1,.,?,9.2µM*,0.89µM*,.,3.2µM*
Cc1cccn2cc(-c3ccc(S(=O)(=O)N4CCOCC4)cc3)nc12,-19%,-1%,-6%,-3%,12%,0%
CC(=O)c1cccc(NC(=O)c2cc3nc(C)cc(C)n3n2)c1,13µM*,7.6µM*,8.2µM*,2µM*,2%,?
N/C(=N\OC(=O)CCCc1ccccc1)c1ccccn1,26%,2.1µM*,2%,0%,-12%,5%
CCOc1ccc(Cl)cc1S(=O)(=O)n1nnc2ccccc21,25µM*,0%[2.3 µM],-5%,-6%,2%,-2%
CC(/C=C/c1ccc(N(C)C)cc1)=N\N=C1\NC(=O)CC(C(=O)Nc2ccccc2)S1 (stereo not drawn),16µM*,2.4µM*,8%,?,1%,?
O=C(O)CCC(=O)c1ccc2c(c1)OCCO2,12%,-14%,0%,6%,-1%,1%
C/C(=N\OCc1ccc(C#N)cc1)c1ccc(S(=O)(=O)N(C)C)cc1,.,21µM*,1%,11%,.,?
